Results: the supplement of paper PMC6992640
Where a name gives a salt, the structure may show the parent alone. ± gives the standard deviation of the averaged measurements.

Assays:
Test in all cases: cell viability (% of vehicle); higher = less cytotoxic
Conditions in all cases: 10 µM; 72 h
HCI01 = system: HCI01 (cells of a triple-negative basal-like breast cancer xenograft)
HCI03 = system: HCI03 (cells of an ER-positive luminal breast cancer xenograft)
HCI09 = system: HCI09 (cells of a triple-negative luminal androgen receptor type breast cancer xenograft)
HCI11 = system: HCI11 (cells of an ER-positive luminal breast cancer xenograft)
HCI13 = system: HCI13 (cells of an ER-positive luminal breast cancer xenograft)
HCI16 = system: HCI16 (cells of a triple-negative basal-like breast cancer xenograft)
UCD52 = system: UCD52 (cells of a triple-negative basal-like breast cancer xenograft)
WHIM2 = system: WHIM2 (cells of a triple-negative basal-like breast cancer xenograft)
WHIM30 = system: WHIM30 (cells of a triple-negative basal-like breast cancer xenograft)
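Further: PDX cells carrying CMV promoter-driven luciferase, viability read as total photon flux per second by IVIS imaging following D-luciferin, vehicle control 0.1% DMSO.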

Row | SMILES | cell viability (HCI01) | cell viability (HCI03) | cell viability (HCI09) | cell viability (HCI11) | cell viability (HCI13) | cell viability (HCI16) | cell viability (UCD52) | cell viability (WHIM2) | cell viability (WHIM30)
1 | CCCCCCCCCCCCCCCCCCCCCCO [Docosanol (Abreua)] | 82.8 ± 2.5 | 93.4 | 82.5 ± 8 | 95.6 | 97.3 ± 27 | 84.5 | 76.5 ± 11 | 81.8 ± 19 | 102 ± 3
2 | CC(C)(C)NC(=O)NC(C(=O)N1CC2C(C1C(=O)NC(CC1CCC1)C(=O)C(N)=O)C2(C)C)C(C)(C)C (configuration not stated) [Boceprevir] | 100 ± 19 | 83.8 | 87.2 ± 6.2 | 101 | 72.5 ± 1.2 | 65.1 | 80.1 ± 16 | 80.7 ± 15 | 85.1 ± 8.9
3 | CC(c1cc2ccccc2s1)N(O)C(N)=O (configuration not stated) [Zileuton] | 101 ± 13 | 136 | 105 ± 10 | 101 | 134 ± 24 | 128 | 112 ± 4 | 112 ± 21 | 134 ± 13
4 | C#CCNC1CCc2ccccc21.CS(=O)(=O)O (configuration not stated) [Rasagiline Mesylate] | 157 ± 6 | 117 | 117 ± 8.5 | 127 | 126 ± 4.8 | 141 | 107 ± 8.4 | 114 ± 6.4 | 139 ± 16
5 | Cl.Cl.NC(=NCCCCCCN=C(N)N=C(N)Nc1ccc(Cl)cc1)N=C(N)Nc1ccc(Cl)cc1 [Chlorhexidine HCl] | 99.4 ± 3 | 88.3 | 89.7 ± 3 | 76 | 96.44 ± 0.43 | 124 | 92.8 ± 7.6 | 108 ± 4.1 | 82.3 ± 3.8
6 | CCOc1cc(CC(=O)NC(CC(C)C)c2ccccc2N2CCCCC2)ccc1C(=O)O (configuration not stated) [Repaglinide] | 88 ± 1.1 | 131 | 117 ± 15 | 111 | 80.3 ± 12 | 118 | 80.672 ± 0.07 | 96.8 ± 5.5 | 126 ± 18
7 | NC1CN(c2c(F)cc3c(=O)c(C(=O)O)cn(C4CC4F)c3c2Cl)CC12CC2.O (configuration not stated) [Sitafloxacin Hydrate] | 83.3 ± 48 | 95.5 | 111 ± 13 | 90.5 | 116.6 ± 0.93 | 122 | 88.8 ± 9.9 | 95.6 ± 27 | 119 ± 4.7
8 | O=C1CN(/N=C/c2ccc(-c3ccc([N+](=O)[O-])cc3)o2)C([O-])=N1.[Na+] [Dantrolene, sodium salt] | 98.7 ± 15 | 174 | 83.5 ± 7.8 | 99.1 | 105 ± 9.9 | 110 | 92.4 ± 4.7 | 104 ± 4 | 130 ± 7.4
9 | COc1cc2nc(N3CCN(C(=O)C4CCCO4)CC3)nc(N)c2cc1OC.Cl.O.O (configuration not stated) [Terazosin HCl] | 137 ± 8 | 116 | 110 ± 19 | 101 | 104 ± 2 | 123 | 85.8 ± 15 | 113 ± 5.9 | 114 ± 12
10 | NCC(=O)CCC(=O)O [5-Aminolevulinic acid HCl] | 79.2 ± 41 | 132 | 89.9 ± 2.3 | 83.2 | 113 ± 24 | 164 | 82.6 ± 7.6 | 129 ± 24 | 146 ± 6.6
11 | CCC(CC)C(NC(C)=O)C1C(N=C(N)N)CC(C(=O)O)C1O (configuration not stated) [Peramivir] | 112 ± 9.2 | 110 | 91.2 ± 18 | 98 | 102 ± 20 | 78.9 | 81.6 ± 14 | 97.5 ± 6.7 | 136 ± 24
12 | COc1cc2c(cc1OC)CN(CCc1ccc(NC(=O)c3cccc4c(=O)c5cccc(OC)c5[nH]c34)cc1)CC2 [Elacridar] | 111.7 ± 0.54 | 71.7 | 71.7 ± 33 | 101 | 113 ± 35 | 97.7 | 63.7 ± 5.6 | 48.2 ± 22 | 89.9 ± 0.9
13 | C=CC(=O)Nc1cccc(Nc2nc(Nc3ccc(N4CCN(C(C)=O)CC4)cc3OC)ncc2C(F)(F)F)c1 | 103 ± 4.6 | 99.9 | 63.8 ± 0.93 | 94 | 88.2 ± 3.4 | 73.3 | 64.7 ± 17 | 66.7 ± 2.6 | 99.6 ± 16
14 | CNCCC(Oc1ccccc1C)c1ccccc1.Cl (configuration not stated) [Atomoxetine HCl] | 119 ± 8.9 | 145 | 111 ± 11 | 108 | 105 ± 3.7 | 130 | 85 ± 3.7 | 88.7 ± 17 | 180 ± 28
15 | O=C(NCC(O)CO)c1ccncc1Nc1ccc(I)cc1F (configuration not stated) | 72.8 ± 3.9 | 72.9 | 55.3 ± 28 | 83.1 | 64.4 ± 5.6 | 116 | 70.57 ± 0.44 | 41.9 ± 8.5 | 130 ± 14
16 | CCCNC1CCc2nc(N)sc2C1 (configuration not stated) [Pramipexole] | 122 ± 25 | 111 | 113 ± 5.7 | 110 | 163 ± 2.5 | 151 | 114 ± 20 | 101.5 ± 0.41 | 100 ± 12
17 | CCCCCCCCCCCCCCCC(=O)OCC=C(C)C=CC=C(C)C=CC1=C(C)CCCC1(C)C [Retinyl (Vitamin A) Palmitate] | 102 ± 22 | 100 | 88.4 ± 3.2 | 88.1 | 79 ± 17 | 104 | 94.3 ± 4.9 | 112 ± 27 | 125 ± 13
18 | COc1c(C)c2c(c(O)c1CC=C(C)CCC(=O)OCCN1CCOCC1)C(=O)OC2 [Mycophenolate Mofetil] | 141 ± 31 | 106 | 86.9 ± 23 | 103 | 81.8 ± 11 | 86.2 | 91.4 ± 22 | 112 ± 7.2 | 130 ± 30
